This is an account of results in PubChem BioAssay (NCI).

Assay in all cases: NCI-60 one-dose screen, 48 h (100 = growth as untreated, 0 = no growth, -100 = all killed)
Holding throughout (conditions): 10 µM unless noted

The test system of test [1] is DU-145 prostate.
The test system of test [2] is K-562 leukemia.
Test [3] relates to MALME-3M melanoma.
In test [4] the test system is MDA-MB-231 breast.
The test system of test [5] is RXF 393 renal.
In test [6] the test system is SF-268 CNS.
Test [7] relates to SF-295 CNS.
For test [8], the system named is SF-539 CNS.
Test [9] relates to UACC-257 melanoma.
In test [10] the test system is M14 melanoma.
Test [11] deals with HCT-15 colon.
Test [12] relates to HT29 colon.
Test [13] relates to SNB-75 CNS.
In test [14] the test system is SNB-19 CNS.
In test [15] the test system is U251 CNS.
Test [16] concerns PC-3 prostate.
Test [17] has as its system SK-MEL-5 melanoma.
For test [18], the system named is UACC-62 melanoma.
Test [19] relates to LOX IMVI melanoma.
The subject of test [20] is SK-MEL-28 melanoma.

SMILES strings stand for the structures. About 83,000 compounds went through this panel and 20% of them were active in at least one assay; those are over-represented in the sample as a whole.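 Negative percent growth values reflect cell death: -40 means 40% of the cells present at the start died, and -100 means all died.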 Unmarked numbers belong to inactive results. The source made the active and inactive calls. The calls were made as follows: active = growth percent below 10; inactive = the rest.

For the compound `CN1CCN(C(=O)C(C)(C)c2ccc(C(=O)Nc3cn4cc(-c5ccncc5)ccc4n3)cc2)CC1`, the growth was 16.1% in test [1]; 10.2% in test [2]; -11.9% (active) in [3]; 21.1% in test [4]; -61.1% (active) in test [5]; 9.95% (active) in [6]. In addition, the growth was 8.85% (active) in test [7]; -1.81% (active) in test [8]; 13% in [9]; 13.1% in test [10]; 2.11% (active) in [11]; 6.49% (active) in test [12]. The growth in [13] was -5.48% (active); in test [14], 9.14% (active); in [15] it was 16%; in [16], 25.7%; in test [17] it was -98.2% (active); in test [18], -31.3% (active). In addition, the figures for the growth in test [19] and in test [20] were -19.9% (active) and 7.28% (active), respectively.
Regarding `CC(=O)/C(=C/c1ccc([N+](=O)[O-])cc1)C(=O)c1ccccc1`, the growth in test [1] was 92.6%; in [2] it was 31.3%; in test [3], 89.1%; in test [4], 91.4%; in [5] it was 74.2%; in test [6] it was 76.1%. In addition, the growth in test [7] was 93.3%; in [8] it was 102%; in [9], 76.3%; in test [10], 79.8%; in test [11], 60.6%; in test [12], 41.1%. Further, the growth is 88.5% in test [13]; 92.5% in test [14]; 71.3% in [15]; 63.4% in [16]; 87.5% in [17]; 77.2% in [18]. Further, the growth was -28.5% (active) in test [19] and 91.6% in test [20].
As to `CN1CCN(CCOc2ccc(-c3cnc4c(-c5ccc(F)cc5)cnn4c3)cc2)CC1`, the growth in [1] was 42.2%; in test [2], -6.74% (active); in [3] it was 53.5%; in test [4] it was 55.1%; in test [5] it was 48.8%; in [6], 56.9%. In addition, the growth in [7] is 81%; in test [8] it was 49.5%; in [9], 28.4%; in test [10] it was -29.8% (active); in test [11], -15.8% (active); in [12] it was 1.11% (active). In addition, the growth was 68% in [13]; 82% in test [14]; 38.2% in [15]; 47.5% in [16]; 61.2% in test [17]; 50.7% in [18]. In addition, the growth in [19] is -78.5% (active); in [20], 79.4%.
Regarding `O=C1/C(=C\c2cccc3nccnc23)SC(=S)N1CCc1ccc(O)cc1`, the growth in test [1] was 98.1%; in test [2], 88.5%; in test [3], 87.3%; in test [4] it was 83.8%; in [5], 107%; in test [6] it was 97%. In addition, the growth was 101% in [7]; 97.7% in test [8]; 100% in test [9]; 96.3% in [10]; 101% in test [11]; 116% in [12]. For the same compound, the growth in test [13] is 89%; in [14] it was 94.4%; in test [15], 107%; in [16] it was 84%; in test [17] it was 95%; in [18] it was 76.4%. Also, the growth in test [19] was 94.5%; in [20] it was 99.5%.
Take `Cc1ccc(/C=C/C(=O)c2cccc(OCCCOc3cccc(C(=O)/C=C/c4ccc(C)cc4)c3)c2)cc1`: the growth in test [1] was 88.9%; in test [2], 52.9%; in [3], 98.8%; in [4], 86.8%; in [5], 85.7%; in test [6] it was 79.6%. The growth in test [7] is 77.4%; in [8], 83.8%; in test [9], 96.4%; in test [10], 73.4%; in test [11], 64.4%; in test [12] it was 51.5%. The growth in test [13] is 70.2%; in test [14], 77.2%; in test [15] it was 41%; in test [16], 72.2%; in test [17], 90.2%; in test [18], 62.9%. Besides, the growth is 25.5% in test [19] and 97.7% in test [20].
Consider `O=C(NC1CC(F)C1)c1cc2cccnc2n1-c1ccc(Cl)c(Cl)c1` (stereo not given), for which the growth was 106% in test [1]; 96.3% in test [2]; 113% in test [3]; 96.5% in test [4]; 102% in [5]; 91.6% in [6]. In addition, the growth in test [7] is 95.1%; in test [8] it was 98%; in test [9], 96.9%; in test [10], 111%; in test [11], 96.6%; in test [12] it was 101%. Moreover, the growth in test [13] was 89.1%; in [14], 95.2%; in [15], 93.9%; in [16] it was 89.8%; in [17] it was 98.9%; in [18], 83.7%. Further, the values for the growth in [19] and in test [20] were 89.6% and 117%, respectively.
As to `COC(=O)c1cc(Br)ccc1O`, the growth in test [1] was 110%; in test [2], 111%; in test [3] it was 102%; in test [4] it was 118%; in test [5], 101%; in test [6], 105%. The growth in [7] was 102%; in test [8], 107%; in test [9] it was 109%; in [10], 105%; in test [11], 101%; in [12], 103%. Besides, the growth was 91.5% in test [13]; 108% in [14]; 102% in test [15]; 94.5% in test [16]; 95.2% in test [17]; 102% in test [18]. Besides, the growth in [19] was 94.7%; in test [20], 107%.
Take `COc1ccc(C2=NN(C(C)=O)C(c3cn(-c4ccccc4)nc3-c3ccc(Cl)cc3)C2)cc1` (stereo not given): the growth in test [1] was 17.4%; in test [2] it was 13.1%; in test [3] it was 52%; in test [4], 17.2%; in [5], -10.5% (active); in [6], 27.2%. For the same compound, the growth in test [7] is 42.4%; in test [8] it was 15.8%; in test [9], 66.4%; in test [10], 17.2%; in test [11], 17.1%; in [12], -6.18% (active). Moreover, the growth in [13] was -4.48% (active); in test [14] it was 34.2%; in [15], -7.11% (active); in test [16] it was 34.3%; in test [17] it was 27.1%; in [18] it was 20%. For the same compound, the growth is 0.526% (active) in test [19] and 56.3% in test [20].
On to `O=C1C(Nc2ccccn2)=C(I)C(=O)c2ncccc21`, for which the growth was -93.6% (active) in test [1]; 1.75% (active) in test [2]; -99.6% (active) in test [3]; -31.8% (active) in [4]; -60.8% (active) in [5]; -33.1% (active) in test [6]. The growth in test [7] is -31.6% (active); in test [8], -98% (active); in [9] it was -27.9% (active); in test [10], -84.5% (active); in test [11], -60% (active); in [12], -14.5% (active). In addition, the growth was -94.3% (active) in test [13]; 0% (active) in test [14]; -82.4% (active) in [15]; 6.61% (active) in test [16]; -98.9% (active) in test [17]; -68% (active) in test [18]. Besides, the growth in test [19] was -72.7% (active); in test [20] it was -36.7% (active).
Regarding `COc1ccc(C(=O)c2cc3c(N)c(C(=O)Nc4ccccc4)sc3nc2C)cc1`, the growth in test [1] is 17.7%; in test [2] it was 8.08% (active); in test [3] it was 62.7%; in test [4], 23.3%; in test [5], -2.82% (active); in test [6], 51.4%. For the same compound, the growth in [7] was 26.9%; in test [8], -5.08% (active); in [9], 70.7%; in [10] it was 13.1%; in [11], 18.7%; in test [12], 14.9%. Moreover, the growth in test [13] is 28.2%; in test [14], 25.2%; in test [15], 17.8%; in test [16] it was 24.3%; in test [17], 17.2%; in test [18], 30.5%. Further, the values for the growth in [19] and in test [20] were 53.6% and 59.8%, respectively.
As for `COc1ccc(C(=O)/C=C/c2ccc(N3CCCCC3)cc2)cc1OC`, the growth in test [1] is 95.4%; in [2] it was 76%; in test [3], 104%; in test [4], 91.8%; in test [5] it was 107%; in [6] it was 95.3%. The growth in test [7] was 95.2%; in [8] it was 98.2%; in [9] it was 82.8%; in test [10] it was 89.4%; in [11], 94.9%; in [12], 95.1%. The growth in test [13] was 84.3%; in test [14] it was 91.3%; in test [15], 95.6%; in test [16], 81%; in test [17], 90.4%; in test [18] it was 75.3%. In addition, the growth in [19] was 97.1%; in test [20], 102%.
As for `N#C/C(=C\c1ccc([N+](=O)[O-])cc1)n1nnc2cc(F)c(F)cc21`, the growth in test [1] was 14.6%; in test [2], 5.08% (active); in test [3] it was 33.1%; in [4] it was 8.32% (active); in test [5], -64.7% (active); in [6] it was 31%. The growth was 98.1% in test [7]; -33.7% (active) in test [8]; 77.4% in test [9]; 28.4% in test [10]; -7.69% (active) in test [11]; 0.57% (active) in test [12]. Further, the growth in [13] was 46.3%; in [14], 69%; in [15] it was 43.5%; in test [16], -16% (active); in [17], 81.3%; in test [18] it was -43.7% (active). In addition, the growth in [19] is -97.6% (active); in test [20] it was 101%.
Consider `CCN(CC)CCCOc1ccc2ncnc(Nc3ccc(Oc4cccc(C(F)(F)F)c4)c(Cl)c3)c2c1`, for which the growth was 3.42% (active) in [1]; -28.6% (active) in [2]; -76.2% (active) in [3]; -42.2% (active) in [4]; -64.9% (active) in test [5]; 35.1% in test [6]. For the same compound, the growth is -61.7% (active) in [7]; -87.5% (active) in test [8]; -60.5% (active) in [9]; -72% (active) in test [10]; -33.6% (active) in [11]; -44.6% (active) in [12]. In addition, the growth in test [13] is 33.9%; in test [14], 30.9%; in [15], -28.6% (active); in test [16], 8.76% (active); in test [17] it was -100% (active); in test [18], -33.8% (active). Further, the growth is -100% (active) in [19] and -89.1% (active) in test [20].
For `COc1ccc(CCN(CC(=O)N(CC(N)=O)C2CCC[C@@H]2OCc2ccccc2)C(=O)CN(C(=O)CN(CCc2ccc(Cl)cc2)C(=O)CN(C(=O)CN(C)Cc2ccccc2F)[C@H](C)C2CCCCC2)[C@H](C)C2CCCCC2)cc1OC` (stereo not given in full), the growth was 43.7% in test [1]; 10.4% in [2]; 51.7% in test [3]; 29.7% in test [4]; -10% (active) in test [5]; 26.5% in [6]. For the same compound, the growth in test [7] was -0.412% (active); in [8] it was 33.7%; in test [9], -5.66% (active); in test [10] it was 19.3%; in [11], 33.7%; in test [12] it was 0.386% (active). Besides, the growth in [13] is 53.5%; in test [14] it was 33.9%; in test [15] it was 21.5%; in test [16], 15%; in test [17], -41.8% (active); in test [18] it was 33.8%. For the same compound, the growth in [19] was -33% (active); in [20], 32.5%.
